Results as given in PubChem BioAssay (NCI).
The panel holds about 79,000 compounds, 15% with a hit somewhere; the sample as a whole holds those more often. Active and inactive are the calls of the source. Rule as the data show it: active = growth inhibition above about 70%; inactive = the rest.

Assays:
[1] = NCI Yeast Anticancer Drug Screen. Data for the rad52 strain (AID 147);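 also: 0% = growth of vehicle-treated control cultures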; conditions: S. cerevisiae rad52 mutant growth inhibition, stronger effect = higher value
Procedure, shortened: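 Measured: yeast growth inhibition. System: strain with a defined DNA damage repair alteration. Reference: vehicle-treated control cultures.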

[2] = NCI Yeast Anticancer Drug Screen. Data for the rad50EPP+ strain (AID 151);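 also: 0% = growth of vehicle-treated control cultures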; conditions: S. cerevisiae rad50 mutant strain, stronger effect = higher value
Procedure, shortened: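 One strain with a rad50 alteration (rad50EPP+) was compound-treated, its growth then compared to that of vehicle controls.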

[3] = NCI Yeast Anticancer Drug Screen. Data for the mgt1 strain (AID 153); conditions: S. cerevisiae mgt1 mutant growth inhibition, stronger effect = higher value
Procedure, shortened: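 After exposure of the mgt1 yeast mutant to compound, growth was measured and reported as inhibition compared with vehicle controls.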

[4] = NCI Yeast Anticancer Drug Screen. Data for the rad50 strain (AID 155);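 also: 0% = growth of vehicle-only cultures of the same strain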; conditions: S. cerevisiae rad50 strain growth inhibition, stronger effect = higher value
Procedure, shortened: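 Inhibition values express reduced yeast growth in compound-treated cultures relative to vehicle-treated controls.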

[5] = NCI Yeast Anticancer Drug Screen. Data for the mec2-1 strain (AID 157); conditions: S. cerevisiae mec2-1 strain, stronger effect = higher value
Procedure, shortened: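 Test agents were screened against the mec2-1 yeast strain, with defined DNA repair or cell cycle alteration. Growth was scored as inhibition against vehicle-only controls.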

[6] = NCI Yeast Anticancer Drug Screen. Data for the rad14 strain (AID 159);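 also: 0% = growth of vehicle-treated control cultures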; conditions: S. cerevisiae rad14 strain growth inhibition, stronger effect = higher value
Procedure, shortened: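 A mutant yeast strain defective in DNA damage repair is treated with compound; inhibition of its growth is scored against untreated, vehicle-exposed cultures.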

[7] = NCI Yeast Anticancer Drug Screen. Data for the sgs1 mgt1 strain (AID 161);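 also: 0% = growth of cultures given vehicle only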; conditions: S. cerevisiae sgs1 mgt1 strain, stronger effect = higher value
Procedure, shortened: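 Genetically altered yeast, compound exposure, growth inhibition relative to vehicle.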

[8] = NCI Yeast Anticancer Drug Screen. Data for the CLN2oe strain (AID 163);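 also: 0% = growth of vehicle-only control cultures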; conditions: S. cerevisiae CLN2oe strain, stronger effect = higher value
Procedure, shortened: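 Here, growth inhibition in a cell-cycle-altered yeast strain after compound exposure was quantified against vehicle control growth.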

[9] = NCI Yeast Anticancer Drug Screen. Data for the cln2 rad14 strain (AID 165);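 also: 0% = growth equal to vehicle treated cultures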; conditions: S. cerevisiae cln2 rad14 strain, stronger effect = higher value
Procedure, shortened: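 Growth of compound-exposed yeast (cln2 rad14 genotype) measured and expressed as inhibition relative to vehicle.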

[10] = NCI Yeast Anticancer Drug Screen. Data for the bub3 strain (AID 167); conditions: S. cerevisiae bub3 mutant strain, stronger effect = higher value
Procedure, shortened: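 Steps: expose the mutant yeast strain to compound; grow alongside vehicle-treated cultures; measure growth; express inhibition against the vehicle cultures.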

[11] = NCI Yeast Anticancer Drug Screen. Data for the wt2 strain (AID 169);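 also: 0% = growth of vehicle-treated yeast cultures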; conditions: S. cerevisiae wt2 strain growth inhibition, stronger effect = higher value
Procedure, shortened: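 Genetically defined yeast strains from a DNA-repair/cell-cycle panel were used. Compound-exposed yeast growth was measured, and the inhibition was calculated relative to vehicle treatment.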

[12] = NCI Yeast Anticancer Drug Screen. Data for the mlh1 strain (AID 171);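 also: 0% = growth of vehicle-treated control cultures of the same strain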; conditions: S. cerevisiae mlh1 strain growth inhibition, stronger effect = higher value
Procedure, shortened: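 Here the genetically defined yeast mutant is grown with each compound, and the extent to which its growth falls below that of vehicle-exposed cells is reported.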

[13] = NCI Yeast Anticancer Drug Screen. Data for the sgs1 strain (AID 173);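 also: 0% = growth of vehicle-only control cultures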; conditions: S. cerevisiae sgs1 mutant, stronger effect = higher value
Procedure, shortened: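 Relative growth inhibition, referenced to vehicle, was determined in a yeast strain with a defined alteration affecting DNA damage repair or cell cycle control after compound exposure.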

[14] = NCI Yeast Anticancer Drug Screen. Data for the mlh1 rad18 strain (AID 175); conditions: S. cerevisiae mlh1 rad18 strain growth inhibition, stronger effect = higher value
Procedure, shortened: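 In this whole-cell yeast screen, a strain with altered DNA damage repair is challenged with compound, and its growth is measured against matched vehicle-treated controls.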

[15] = at 5.0 µM (retest, dose inferred, filed as 0.5)
[16] = at 50.0 µM (retest, dose inferred, filed as 5.0)

Measured: growth inhibition

COc1ccc(C(=O)/C=C\c2ccc(Cl)c(Cl)c2)cc1
active: [3]; at 100.0 µM 70% | [4]; at 100.0 µM 71% | [7]; [16] 80% | [7]; at 50.0 µM 70.8% | [9]; [16] 77% | [10]; [16] 80% | [10]; at 50.0 µM 74.6% | [11]; at 100.0 µM 76% | [14]; [16] 72%
inactive: [1]; at 1.2 µM 16% | [1]; at 3.7 µM 15% | [1]; at 11.0 µM 19% | [1]; at 33.0 µM 34% | [1]; at 100.0 µM 56% | [2]; at 1.2 µM 12% | [2]; at 3.7 µM 10% | [2]; at 11.0 µM 16% | [2]; at 33.0 µM 31% | [2]; at 100.0 µM 24% | [3]; at 1.2 µM 7% | [3]; at 3.7 µM -38% | [3]; at 11.0 µM -4% | [3]; at 33.0 µM 25% | [4]; at 1.2 µM 4% | [4]; at 3.7 µM 7% | [4]; [15] 53% | [4]; at 11.0 µM 6% | [4]; at 33.0 µM 34% | [4]; [16] 68% | [4]; at 50.0 µM 69.5% | [5]; at 1.2 µM -7% | [5]; at 3.7 µM 0% | [5]; [15] 47% | [5]; at 11.0 µM 7% | [5]; at 33.0 µM 23% | [5]; [16] 58% | [5]; at 50.0 µM 59.6% | [5]; at 100.0 µM 68% | [6]; at 1.2 µM -19% | [6]; at 3.7 µM -20% | [6]; at 11.0 µM -30% | [6]; at 33.0 µM -17% | [6]; at 100.0 µM 42% | [7]; [15] -18% | [8]; at 1.2 µM 12% | [8]; at 3.7 µM 10% | [8]; at 11.0 µM 8% | [8]; at 33.0 µM 22% | [8]; at 100.0 µM 69% | [9]; [15] 18% | [9]; at 50.0 µM 57.6% | [10]; at 1.2 µM 0% | [10]; at 3.7 µM 2% | [10]; [15] 12% | [10]; at 11.0 µM -3% | [10]; at 33.0 µM 29% | [10]; at 100.0 µM 67% | [11]; at 1.2 µM 15% | [11]; at 3.7 µM 0% | [11]; at 11.0 µM 12% | [11]; at 33.0 µM 37% | [12]; at 1.2 µM 11% | [12]; at 3.7 µM 12% | [12]; at 11.0 µM -11% | [12]; at 33.0 µM 15% | [12]; at 100.0 µM 64% | [13]; at 1.2 µM 10% | [13]; at 3.7 µM 5% | [13]; at 11.0 µM 11% | [13]; at 33.0 µM 44% | [13]; at 100.0 µM 67% | [14]; [15] 39% | [14]; at 50.0 µM 63.5%
